Records with an inconclusive call do not appear. Active and inactive are the calls of the source. Rule for the calls, unless noted: active = hit-call score of the fitted dose curve at least 0.9, where 1 is the maximum; inconclusive = response in the unintended direction; inactive = score below 0.9.
Assays:
[1] = Tanguay_ZF_120hpf_TR_legacy: (Legacy) Oregon State University Tanguay Lab 120 Hour Post-fertilization zebrafish Assay for Touch Response (AID 2283667)
Method in brief: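 Tropical 5D wild-type zebrafish embryos were exposed statically in sealed, foil-covered plates at 28C until 120 hpf, with 0.64% (vol/vol) final DMSO. Touch response was scored as present or absent; embryos that died were not scored.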

[2] = STM_H9_OrnithineISnorm_perc: Stemina devTOX quickPredict H9 human embryonic stem cell (hESC)-based Assay for Ornithine (ORN) Metabolite Biomarker, Normalized (AID 2283712; active = hit-call score of the fitted dose curve at least 0.9, where 1 is the maximum; inactive = score below 0.9;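 note: ornithine released into spent medium during last day measured by mass spectrometry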)
Method in brief: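 Undifferentiated pluripotent H9 hESCs were exposed to compound for 72h, with media and compound replaced every 24h. Ornithine in final 24-h conditioned media was measured by UPLC-HRMS, normalized to 13C-labeled spike-in standard and to median 0.1% DMSO control.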

[3] = STM_H9_CystineISnorm_perc: Stemina devTOX quickPredict H9 human embryonic stem cell (hESC)-based Assay for Cystine (CYSS) Metabolite Biomarker, Normalized (AID 2283713; active = hit-call score of the fitted dose curve at least 0.9, where 1 is the maximum; inactive = score below 0.9)
Method in brief: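 Undifferentiated H9 hESCs were exposed to compound for 72h, with medium and compound replaced every 24h. Final-24h conditioned medium was deproteinized and analyzed by UPLC-HRMS. Cystine EIC area was normalized to spiked C13 standard and 0.1% DMSO median.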

[4] = STM_H9_OrnCyssISnorm_ratio: Stemina devTOX quickPredict H9 human embryonic stem cell (hESC)-based Assay for Ornithine (ORN):Cystine (CYSS) Ratio (AID 2283714)
Method in brief: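 Undifferentiated H9 hESCs were exposed to compound for 72h with media and chemical replaced every 24h. Final 24-h conditioned media were deproteinized and analysed by UPLC-HRMS. ORN and CYSS peak areas were normalized to C13 internal standards and the ratio taken versus 0.1% DMSO.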

[5] = Tanguay_ZF_120hpf_ActivityScore_legacy: (Legacy) Oregon State University Tanguay Lab 120 Hour Post-fertilization zebrafish Assay Score for Activity (AID 2283742);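 for AC50: static exposure from 6 hpf until 120 hpf at 28 °C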
Method in brief: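 Tropical 5D wild-type zebrafish embryos, dechorionated with pronase at 4 hpf, were exposed singly from 6 hpf to 120 hpf statically at 28C in 0.64% DMSO. Malformations and mortality were scored as binary by brightfield, with the activity score combining 18 morphology components.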

[6] = system: Thyroperoxidase (TPO), gene 54314; test: CCTE_Simmons_AUR_rTPO: CCTE's Amplex UltraRed Assay for Thyroperoxidase (TPO) Inhibition, Simmons Lab (AID 2283662);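 for AC50: potency for loss of signal meaning inhibition of peroxidase activity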
Method in brief: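 Rat thyroid microsomes (5 ug protein) were incubated with test compound (8 concentrations, 5 nM–87.5 uM final, 0.5% DMSO), 25 uM Amplex UltraRed and 300 uM H2O2 in 200 mM phosphate buffer for 30 min at 37C in the dark; fluorescence read at 544/590 nm.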

[7] = CCTE_Simmons_CellTiterGLO_HEK293T: Viability Assessment in CCTE's Assays for Thyroperoxidase (TPO) Inhibition, Simmons Lab (AID 2283665);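 for AC50: cells exposed to compound for 24 h before readout; actives reduce ATP signal below DMSO vehicle meaning cytotoxicity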
Method in brief: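 HEK293T cells in DMEM with 1% FBS were dosed with 8 concentrations (5 nM–87.5 uM final, 0.5% DMSO) for 24 hr at 37C; ATP content was read by CellTiter-Glo luminescence, loss-of-signal versus DMSO, three biological replicates.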

[8] = CCTE_Padilla_ZF_144hpf_TERATOSCORE: (Legacy) CCTE's 144 Hour Post-fertilization zebrafish Assay Teratoscore, Padilla Lab (AID 2283679; active = hit-call score of the fitted dose curve at least 0.9, where 1 is the maximum; inactive = score below 0.9;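 for AC50: zebrafish embryos with chorions exposed by immersion from 6-8 hpf to 5 dpf with daily renewal; teratogenicity score from eye scoring of death hatching and malformations at 144 hpf; higher score means more developmental defects relative to DMSO baseline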)
Method in brief: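 Larvae scored by eye at 144 hpf for death, hatching and malformations after a day in clean Hanks'. Before that, daily-renewed exposure at 80 uM (0.4% DMSO, 26C) from roughly 6-8 hpf through 5 dpf, 4 embryos per chemical.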

[9] = CEETOX_H295R_MTT_cell_viability: Viability Assessment in the CeeTox HT-H295R MTT Assay (AID 2283718; active = hit-call score of the fitted dose curve at least 0.9, where 1 is the maximum; inactive = score below 0.9;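 for AC50: curve fitted both ways so AC50 may mark viability loss or gain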)
Method in brief: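 H295R cells prestimulated 48 h with 10 uM forskolin, then exposed 48 h to test chemical (0.1% DMSO final). Viability by MTT (0.5 mg/ml, 4 h, 37 C), absorbance 570/650 nm; percent change versus DMSO, bidirectional fit.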

[10] = target: Luciferin 4-monooxygenase (Photinus pyralis) (UniProt P08659); test: CCTE_Simmons_QuantiLum_inhib_2: CCTE's Firefly Luciferase Inhibition Assay, Simmons Lab (AID 2283767);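 for AC50: potency for inhibitors that lower luciferase luminescence relative to DMSO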
Method in brief: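 Recombinant firefly luciferase (5 ng/well, 200 mM potassium phosphate with 1 mg/ml BSA) was exposed to 8 concentrations from 5 nM to 87.5 uM (final, 0.5% DMSO) for 30 min at 37C in the dark. Loss of luminescence versus DMSO was read after injecting D-luciferin/ATP-analogue reagent.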

[11] = ArunA_CellTiter_hNC: Viability Assessment in the ArunA Biomedical's Oris Neural Crest (hNC) Cell Migration Assay (AID 2283752)
Method in brief: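 Human H9-derived neural crest stem cells were plated at 60,000 per well on Matrigel in growth medium with LIF and bFGF, incubated 16 h at 37C, then exposed to chemical for 72 h. Viability was read with CellTiter Aqueous One as loss of signal versus DMSO.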

[12] = ArunA_CellTiter_hNP: Viability Assessment in the ArunA Biomedical's Oris Neural Crest (hNC) Cell Migration Assay (AID 2283753)
Method in brief: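 H9-derived hNP1 neuroprogenitors, 60,000/well on Matrigel, cultured 16 h, then 72 h chemical exposure in test medium. Cell titer via CellTiter Aqueous One; positive-direction fit vs DMSO.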

[13] = ArunA_Migration_hNP: ArunA Biomedical's Oris Neuroprogenitor (hNP) Cell Migration Assay (AID 2283754)
Method in brief: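 Human H9-derived hNP1 neuroprogenitors on Matrigel with LIF/bFGF, plated around seeding stoppers for 16 h at 37C; stoppers removed at start of 72 h chemical exposure. Calcein-AM staining, fluorescence 494/517 nm in detection zone; loss-of-signal vs DMSO; cytochalasin D control.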

[14] = ArunA_NOG_NucleusCount: ArunA Biomedical's Neurite Outgrowth (NOG) Assay for Nucleus Count (AID 2283756)
Method in brief: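 Human H9-derived differentiated neurons were exposed for 48 h right after seeding. Hoechst-stained nuclei gated by size and intensity were counted by automated high-content imaging as viable neurons. Loss of signal vs DMSO.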

[15] = ArunA_Migration_hNC: ArunA Biomedical's Oris Neural Crest (hNC) Cell Migration Assay (AID 2283755)
Method in brief: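 Human H9-derived neural crest stem cells, 60,000/well on Matrigel, 16 h at 37C, then 72 h chemical exposure after seeding-stopper removal. Migration into detection zone read as calcein-AM fluorescence (ex494/em517), relative to DMSO.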

[16] = ArunA_NOG_NeuritesPerNeuron: ArunA Biomedical's Neurite Outgrowth (NOG) Assay for Neurites Per Neuron (AID 2283758)
Method in brief: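 Differentiated human H9-derived neurons exposed to chemicals for 48 h from seeding, then stained with Hoechst and βIII-tubulin/DyLight 488. Automated imaging counted neurites (processes >10 um) per valid neuron; loss of signal versus DMSO scored.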

[17] = ArunA_NOG_BranchPointsPerNeurite: ArunA Biomedical's Neurite Outgrowth (NOG) Assay for Branch Points Per Neurite (AID 2283759)
Method in brief: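 Automated image analysis traced neurites (processes >10 um) from valid cell bodies after Hoechst and βIII-tubulin staining. hNN cells from H9 embryonic stem cells, 48 h exposure. Fitted bidirectionally against DMSO.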

Measured: AC50

Luciferin 4-monooxygenase (Photinus pyralis), sequence (P08659 whole entry, looked up): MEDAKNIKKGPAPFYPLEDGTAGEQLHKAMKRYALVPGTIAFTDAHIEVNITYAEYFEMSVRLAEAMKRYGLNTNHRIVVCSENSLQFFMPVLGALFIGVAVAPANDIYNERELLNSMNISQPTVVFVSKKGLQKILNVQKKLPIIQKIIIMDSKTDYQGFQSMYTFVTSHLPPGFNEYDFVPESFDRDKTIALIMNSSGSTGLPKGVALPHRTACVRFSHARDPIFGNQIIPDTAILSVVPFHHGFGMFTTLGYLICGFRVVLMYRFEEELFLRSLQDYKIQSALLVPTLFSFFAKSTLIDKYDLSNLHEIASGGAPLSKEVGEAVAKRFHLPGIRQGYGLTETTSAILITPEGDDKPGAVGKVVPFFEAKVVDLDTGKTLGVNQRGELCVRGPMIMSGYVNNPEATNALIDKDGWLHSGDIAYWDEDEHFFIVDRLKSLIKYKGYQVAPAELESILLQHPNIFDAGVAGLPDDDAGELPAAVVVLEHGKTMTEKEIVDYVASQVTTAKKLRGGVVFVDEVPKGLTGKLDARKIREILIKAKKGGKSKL

COCCOCCO
inactive: [1] | [2] | [3] | [4] | [5]

Nc1ccc2ccccc2c1
active: [6] 0.34 µM | [8] 42.1 µM | [9] 23.9 µM | [5] 36.8 µM | [10] 53.8 µM
inactive: [7] | [2] | [3] | [4]

CCC1(c2ccccc2)C(=O)N=C(O)NC1=O (configuration not stated)
inactive: [6] | [7] | [1] | [3] | [4] | [5] | [10]
active: [2] 0.0967 µM

Nc1ccc(Cl)cc1
inactive: [7] | [9] | [5] | [10]
active: [6] 0.315 µM

CCCN(CCC)c1c([N+](=O)[O-])cc(C(C)C)cc1[N+](=O)[O-]
inactive: [1] | [5]
active: [8] 16.2 µM

CCCCc1ccc(O)cc1
inactive: [9] | [10]
active: [6] 0.51 µM | [7] 53.6 µM

ClC1=C(Cl)C2(Cl)C3C(Cl)C(Cl)CC3C1(Cl)C2(Cl)Cl (configuration not stated)
inactive: [1] | [5]
active: [8] 9.16 µM

O=[N+]([O-])c1ccccc1
inactive: [1] | [2] | [3] | [5]

O=C(O)C(Cl)Cl
inactive: [1] | [8] | [2] | [3] | [4] | [5]

O=P(Oc1ccccc1)(Oc1ccccc1)Oc1ccccc1
inactive: [1] | [2] | [3] | [9] | [5] | [11] | [12] | [13] | [14]
active: [8] 6.17 µM

O=S(=O)(c1ccc(O)cc1)c1ccc(O)cc1
inactive: [9] | [10]
active: [6] 32 µM

Cc1ccc(N)cc1N
active: [6] 9.92 µM | [2] 89.7 µM | [4] 65.8 µM | [5] 0.00921 µM | [15] 55.6 µM | [10] 21.6 µM
not listed: [8] | [12]
inactive: all other assays above

ClC(Cl)c1ccccc1
active: [8] 14.7 µM
inactive: [1] | [5]

c1ccc(OP(Oc2ccccc2)Oc2ccccc2)cc1
active: [6] 8.68 µM
inactive: [7] | [1] | [9] | [5] | [10]

O=c1ssc(Cl)c1Cl
active: [6] 24.5 µM | [7] 53.8 µM | [10] 18 µM

Source: PubChem BioAssay (EPA / NIEHS)
